This passage reports binding signal results from publication PMC8384837, “Expanding the binding specificity for RNA recognition by a PUF domain”.

Substitutions are numbered along the chain they refer to.

What all share (assay): yeast three-hybrid, YBZ-1, SC-Leu-His + 0.5 mM 3-AT, 4 days
Settings in all cases: tags: N-Gal4 AD-HA kept; label: inside an RPR1-promoter hybrid RNA with tandem MS2 sites; ssRNA

Assay [1] deals with PUM1 PUF domain R1-KLL (Homo sapiens, UniProt Q14671 828-1176, S863K;R864L;Q867L). The method in brief: (§1)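 Pumilio-1 PUF domain libraries, randomized (NNK) at the three base-contacting residues of each repeat, were co-expressed with matching RNA elements from a centromeric plasmid in strain YBZ-1 (LexA–MS2 coat fusion, HIS3 reporter). Transformants were plated on SC-Leu (input) and SC-Leu-His + 0.5 mM 3-AT (selection) for four days, and repeat regions were PCR-amplified and Illumina-sequenced. The interaction score is the log2 change in variant frequency from input to selection, with pseudocount 1 where absent.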

The target in assay [2] is PUM1 PUF domain R1-NFV (Homo sapiens, UniProt Q14671 828-1176, S863N;R864F;Q867V). The method in brief:
as §1

In assay [3] the target is PUM1 PUF domain R1-AWR (Homo sapiens, UniProt Q14671 828-1176, S863A;R864W;Q867R). The method in brief: as §1
Assay [4] deals with PUM1 PUF domain R5-RSG (Homo sapiens, UniProt Q14671 828-1176, C1007R;R1008S;Q1011G). The method in brief:
as §1

Assay [5] has as its target T1, PUM1 PUF domain R6-HFG (Homo sapiens, UniProt Q14671 828-1176, N1043H;Y1044F;Q1047G).
T1 sequence: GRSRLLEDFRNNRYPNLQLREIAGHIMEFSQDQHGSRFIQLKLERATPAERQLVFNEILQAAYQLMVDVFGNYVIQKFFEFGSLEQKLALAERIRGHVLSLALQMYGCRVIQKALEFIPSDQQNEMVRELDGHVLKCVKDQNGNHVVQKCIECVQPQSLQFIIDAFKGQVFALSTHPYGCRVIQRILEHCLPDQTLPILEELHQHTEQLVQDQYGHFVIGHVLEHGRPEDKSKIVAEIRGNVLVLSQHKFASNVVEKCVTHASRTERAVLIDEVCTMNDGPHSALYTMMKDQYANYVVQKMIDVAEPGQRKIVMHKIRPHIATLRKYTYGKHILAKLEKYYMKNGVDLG
The method in brief: as §1

Assay [6] deals with PUM1 PUF domain R5-PRA (Homo sapiens, UniProt Q14671 828-1176, C1007P;Q1011A). The gist of the method:
as §1

The target of assay [7] is PUM1 PUF domain R8-VHR (Homo sapiens, UniProt Q14671 828-1176, N1122V;Y1123H;Q1126R). The gist of the method:
as §1

The target of assay [8] is PUM1 PUF domain R3-LYA (Homo sapiens, UniProt Q14671 828-1176, C935L;R936Y;Q939A). The method in brief: as §1
In assay [9] the target is PUM1 PUF domain R8-RFS (Homo sapiens, UniProt Q14671 828-1176, N1122R;Y1123F;Q1126S). The gist of the method:
as §1

Assay [10] deals with T2, PUM1 PUF domain R6-QYG (Homo sapiens, UniProt Q14671 828-1176, N1043Q;Q1047G).
T2 sequence: T1 sequence with H216Q, F217Y
The gist of the method: as §1

The target of assay [11] is PUM1 PUF domain R3-TME (Homo sapiens, UniProt Q14671 828-1176, C935T;R936M;Q939E). The method in brief:
as §1

Assay [12] concerns the target PUM1 PUF domain R4-DWE (Homo sapiens, UniProt Q14671 828-1176, N971D;H972W;Q975E). The gist of the method: as §1
Assay [13] concerns the target PUM1 PUF domain R7-KRS (Homo sapiens, UniProt Q14671 828-1176, S1079K;N1080R;E1083S). The method in brief: as §1
Assay [14] deals with PUM1 PUF domain R7-GPR (Homo sapiens, UniProt Q14671 828-1176, S1079G;N1080P;E1083R). The gist of the method: as §1
For assay [15], the target named is PUM1 PUF domain R7-RRT (Homo sapiens, UniProt Q14671 828-1176, S1079R;N1080R;E1083T). The gist of the method:
as §1

For assay [16], the target named is PUM1 PUF domain R7-QRR (Homo sapiens, UniProt Q14671 828-1176, S1079Q;N1080R;E1083R). The method in brief:
as §1

For the sequence “GGCUAGAACUAGUGGAUCCCCCGGCGCCCGGCGGCUCGAGCCCGGGUAAGUGUAAAUUGUCUGCAUGCCGCCGGGCGCCAUGCCUGCAGGUCGACUCUAGAAAACAUG”, the binding signal in assay [1] was 3.14 log2 enrichment (interaction score); in assay [2] it was 5.68 log2 enrichment (interaction score); in [3] it was 1.06 log2 enrichment (interaction score).

Consider “GGCUAGAACUAGUGGAUCCCCCGGCGCCCGGCGGCUCGAGCCCGGGUAAGUGUCAAUAGUCUGCAUGCCGCCGGGCGCCAUGCCUGCAGGUCGACUCUAGAAAACAUG”, for which, in assay [4], the binding signal was 3.08 log2 enrichment (interaction score).

As for “GGCUAGAACUAGUGGAUCCCCCGGCGCCCGGCGGCUCGAGCCCGGGUAAGUGUAAAUAGUCUGCAUGCCGCCGGGCGCCAUGCCUGCAGGUCGACUCUAGAAAACAUG”, the binding signal was 5.43 log2 enrichment (interaction score) in assay [5]; 4.36 log2 enrichment (interaction score) in [6]; 3.13 log2 enrichment (interaction score) in assay [7]; 2.44 log2 enrichment (interaction score) in assay [8]; 6.27 log2 enrichment (interaction score) in assay [9]; 3.17 log2 enrichment (interaction score) in [10].

In the case of “GGCUAGAACUAGUGGAUCCCCCGGCGCCCGGCGGCUCGAGCCCGGGUAAGUGUAAGUAGUCUGCAUGCCGCCGGGCGCCAUGCCUGCAGGUCGACUCUAGAAAACAUG”, the binding signal was 4.56 log2 enrichment (interaction score) in [11] and 4.73 log2 enrichment (interaction score) in [8].

Turning to “GGCUAGAACUAGUGGAUCCCCCGGCGCCCGGCGGCUCGAGCCCGGGUAAGUGUAGAUAGUCUGCAUGCCGCCGGGCGCCAUGCCUGCAGGUCGACUCUAGAAAACAUG”, the binding signal in [12] was 4.93 log2 enrichment (interaction score).

Take “GGCUAGAACUAGUGGAUCCCCCGGCGCCCGGCGGCUCGAGCCCGGGUAAGUCUAAAUAGUCUGCAUGCCGCCGGGCGCCAUGCCUGCAGGUCGACUCUAGAAAACAUG”: the binding signal in assay [13] was 4.34 log2 enrichment (interaction score); in [14] it was 3.96 log2 enrichment (interaction score); in assay [15], 4.42 log2 enrichment (interaction score); in assay [16], 3.77 log2 enrichment (interaction score).

In the case of “GGCUAGAACUAGUGGAUCCCCCGGCGCCCGGCGGCUCGAGCCCGGGUAAGUGUAAAUCGUCUGCAUGCCGCCGGGCGCCAUGCCUGCAGGUCGACUCUAGAAAACAUG”, the binding signal in assay [1] was 4.54 log2 enrichment (interaction score); in [3], 4.26 log2 enrichment (interaction score).
